The nature of assay [1]: stimulators of nuclear beta-catenin in C2C12, primary screen, imaging, WNT3A-conditioned medium, mouse C2C12, NPC library (AID 1117326). Also: reference of the scale not given here. Particulars: stronger effect = higher value.
Assay [2] is described as follows: stimulators of insulin release from INS-1E, primary screen, cell-based, 5 mM glucose, NPC library (AID 1117329;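 active = compound raises insulin release from rat beta cells at 5 mM glucose, no numeric limit stated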; also: reference of the scale not given here). Particulars: rat INS-1E insulin secretion, at 10 µM, stronger effect = higher value.
Assay [3] is described as follows: growth inhibition of GSK3B-pretreated HCT116 cells – cell-based, CellTiter-Glo, 0.2 to 20 µM (AID 1117336;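 active = compounds lowering colon cancer cell viability after pretreatment blocking the GSK3B kinase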). Particulars: HCT116 viability after GSK3B inhibitor, at 20 µM, stronger effect = higher value.
Assay [4] can be described thus: inhibition of endothelial tube formation, primary screen, imaging, VEGF stimulated, CD31 staining, tube area, NPC library (AID 1117340;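 active = compound that reduces growth-factor-driven endothelial tube area in a mixed cell culture, no cutoff stated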). As to conditions: VEGF-stimulated ADSC/ECFC co-culture, at 10 µM, stronger effect = higher value.
A short description of assay [5]: glucagon-like peptide 1 release enhancers, primary assay, NCI-H716 cell line, NPC library (AID 1117341;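 active = compound raises GLP1 secretion from the human gut endocrine cells, with no numeric limit stated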; also: reference of the scale not given here). Particulars: NCI-H716 cells, at 10 µM, stronger effect = higher value.
Assay [6] in a line: HCT116 colon cancer cell growth inhibition, primary screen, CellTiter-Glo luminescence, NPC library (AID 1117342;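 active = compounds that lower survival of HCT116 colon cancer cells in the luminescence readout, no numeric limit stated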). As to conditions: at 20 µM (top of the series).
A short description of assay [7]: CellTiter-Glo luminescent readout of SW480 viability loss, NPC library primary (AID 1117343;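 active = compounds that lower viability of the colon cancer cells in the luminescence readout, with no numeric limit stated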). Particulars: CellTiter-Glo luminescence; at 20 µM (top of the series).
A short description of assay [8]: decreased DLD-1 cellular survival, CellTiter-Glo luminescent readout, NPC compound collection, primary HTS (AID 1117346;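 active = compounds that lower survival of DLD-1 colon cancer cells in the luminescence readout, no cutoff given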). As to conditions: DLD-1 viability, CellTiter-Glo luminescence; at 20 µM (top of the series).

The structures appear in SMILES notation. Calls of active or inactive are those of the source. Rule as the data show it, unless noted: active = nuclear beta-catenin stimulation mostly above about 4.2% (no sharp cut-off); inactive = mostly below about 10%.

We go through 14 molecules from PubChem BioAssay.

For the molecule `Cc1ccc2c(Br)cc(Br)c(O)c2n1`, the nuclear beta-catenin stimulation in assay [1] (at 10 µM) is 43% (active); in assay [1] (stimulation, at 2 µM), 5.5%. Moreover, in assay [2], the insulin secretion stimulation was 2.4% (inactive). In assay [3], the viability decrease is 91% (active). Also, in assay [4], the tube area decrease is 106% (active). In addition, the GLP1 secretion stimulation in assay [5] was -1.3% (inactive). Further, the inhibition of viability in assay [6] was 79.2% (active). Besides, the figures for the viability decrease (inhibition) in assay [7] and in assay [8] were 90.3% (active) and 93.3% (active), respectively.

Take `CCCCCCCCCCCCCCCC(=O)OC(C)C`: the nuclear beta-catenin stimulation in assay [1] (at 10 µM) is 0.6% (inactive); in assay [1] (stimulation, at 2 µM), 1.3%. Moreover, the insulin secretion stimulation in assay [2] was 2.3% (inactive). The viability decrease in assay [3] is -9.5% (inactive). Also, the tube area decrease in assay [4] is -17.7% (inactive). In addition, the GLP1 secretion stimulation in assay [5] is -1.2% (inactive). Besides, the inhibition of viability in assay [6] is 3.07% (inactive). For the same molecule, the viability decrease (inhibition) is -0.2% (inactive) in assay [7] and -1.5% (inactive) in assay [8].

Turning to `Oc1ccccc1-c1nnco1`, the nuclear beta-catenin stimulation in assay [1] (at 10 µM) is 0.3% (inactive); in assay [1] (stimulation, at 2 µM), -0.2%. In addition, in assay [2], the insulin secretion stimulation is 3.2% (inactive). Moreover, the viability decrease in assay [3] was -2.4% (inactive). For the same molecule, the tube area decrease in assay [4] was -3.9% (inactive). Also, the GLP1 secretion stimulation in assay [5] was -0.1% (inactive). In addition, in assay [6], the inhibition of viability is 12.2% (inactive). Further, the viability decrease (inhibition) in assay [7] is 22.1% (inactive); in assay [8], -0.7% (inactive).

With `N[C@@H](CSSC[C@H](N)C(=O)O)C(=O)O`, the nuclear beta-catenin stimulation was 1.1% (inactive) in assay [1] (at 10 µM) and 3.2% in assay [1] (stimulation, at 2 µM). Moreover, the insulin secretion stimulation in assay [2] is -2.2% (inactive). Moreover, the viability decrease in assay [3] is 0.8% (inactive). In addition, the tube area decrease in assay [4] was -4% (inactive). For the same molecule, the GLP1 secretion stimulation in assay [5] is 3.6% (inactive). In addition, the inhibition of viability in assay [6] is -21.6% (inactive). The viability decrease (inhibition) in assay [7] is 38.7% (inactive); in assay [8] it was 8.45% (inactive).

Consider `NCc1ccccc1Sc1ccccc1CO`, for which the nuclear beta-catenin stimulation in assay [1] (at 10 µM) is 0.6% (inactive); in assay [1] (stimulation, at 2 µM), 1%. In assay [2], the insulin secretion stimulation was -0.8% (inactive). In addition, in assay [3], the viability decrease is -138% (inactive). The tube area decrease in assay [4] is -11.8% (inactive). Besides, the GLP1 secretion stimulation in assay [5] was 3.3% (inactive). In addition, in assay [6], the inhibition of viability is 6.13% (inactive). Also, the viability decrease (inhibition) in assay [7] was 29.2% (inactive); in assay [8], -10.7% (inactive).

For `O=C(CCN1CCN2CCCC2C1)N1c2ccccc2Sc2ccc(Cl)cc21` (stereo unspecified), the nuclear beta-catenin stimulation was 1.1% (inactive) in assay [1] (at 10 µM) and 0.2% in assay [1] (stimulation, at 2 µM). Besides, the insulin secretion stimulation in assay [2] was 63.8% (active). Also, the viability decrease in assay [3] is 49.9% (inactive). Moreover, the tube area decrease in assay [4] was 8% (inactive). Further, in assay [5], the GLP1 secretion stimulation was 8.5% (inactive). The inhibition of viability in assay [6] was 61.4% (active). Also, the viability decrease (inhibition) in assay [7] is 99.3% (active); in assay [8], 49.5% (inactive).

Regarding `O[C@@H]1CO[C@H]2[C@@H]1OC[C@@H]2O`, the nuclear beta-catenin stimulation in assay [1] (at 10 µM) is 1% (inactive); in assay [1] (stimulation, at 2 µM), 1%. In addition, the insulin secretion stimulation in assay [2] is -2% (inactive). Moreover, in assay [3], the viability decrease is 2.15% (inactive). In addition, the tube area decrease in assay [4] is 16.5% (inactive). Moreover, the GLP1 secretion stimulation in assay [5] is 1.1% (inactive). The inhibition of viability in assay [6] is -9.1% (inactive). Moreover, the viability decrease (inhibition) was 51.8% (active) in assay [7] and -4.4% (inactive) in assay [8].

With `CCC(=O)Nc1ccc(O)cc1`, the nuclear beta-catenin stimulation was 9.3% (inactive) in assay [1] (at 10 µM) and 1.9% in assay [1] (stimulation, at 2 µM). Moreover, the insulin secretion stimulation in assay [2] is -2.2% (inactive). In assay [3], the viability decrease was -1% (inactive). The tube area decrease in assay [4] was 16% (inactive). Further, in assay [5], the GLP1 secretion stimulation was 4.4% (inactive). Further, the inhibition of viability in assay [6] was 12.2% (inactive). Besides, the viability decrease (inhibition) in assay [7] was 27% (inactive); in assay [8] it was 14.6% (inactive).

Regarding `Cc1onc(-c2c(Cl)cccc2Cl)c1C(=O)Cl`, the nuclear beta-catenin stimulation is -0.1% (inactive) in assay [1] (at 10 µM) and 0.5% in assay [1] (stimulation, at 2 µM). Further, in assay [2], the insulin secretion stimulation is 1.5% (inactive). Further, the viability decrease in assay [3] was -3.8% (inactive). Further, the tube area decrease in assay [4] was 54.1% (active). For the same molecule, the GLP1 secretion stimulation in assay [5] was 5.9% (inactive). Besides, the inhibition of viability in assay [6] was 13.6% (inactive). For the same molecule, the viability decrease (inhibition) in assay [7] was 17% (inactive); in assay [8], -2.5% (inactive).

For the molecule `NS(=O)(=O)c1ccc(N2CCCCS2(=O)=O)cc1`, the nuclear beta-catenin stimulation is 0.5% (inactive) in assay [1] (at 10 µM) and -0.6% in assay [1] (stimulation, at 2 µM). Further, the insulin secretion stimulation in assay [2] was -0.3% (inactive). Further, the viability decrease in assay [3] is -15.7% (inactive). Also, the tube area decrease in assay [4] was 5.1% (inactive). In assay [5], the GLP1 secretion stimulation was -1.7% (inactive). Moreover, the inhibition of viability in assay [6] is -8.93% (inactive). In addition, the figures for the viability decrease (inhibition) in assay [7] and in assay [8] were 29% (inactive) and -6.9% (inactive), respectively.

As to `Cn1c(O)c(N=NC(N)=S)c2ccccc21`, the nuclear beta-catenin stimulation is 2.5% (inactive) in assay [1] (at 10 µM) and 3.1% in assay [1] (stimulation, at 2 µM). Besides, the insulin secretion stimulation in assay [2] is 2% (inactive). Moreover, the viability decrease in assay [3] was 13.8% (inactive). Besides, the tube area decrease in assay [4] is 28.1% (inactive). Moreover, the GLP1 secretion stimulation in assay [5] was -3.5% (inactive). Moreover, in assay [6], the inhibition of viability is 39.9% (inactive). Moreover, the values for the viability decrease (inhibition) in assay [7] and in assay [8] were 30.4% (inactive) and 12.2% (inactive), respectively.

Take `CC(C)CCOC(=O)c1ccc(N(C)C)cc1`: the nuclear beta-catenin stimulation is 0% (inactive) in assay [1] (at 10 µM) and 0.7% in assay [1] (stimulation, at 2 µM). In addition, the insulin secretion stimulation in assay [2] is 0.4% (inactive). Also, the viability decrease in assay [3] was -16.7% (inactive). Also, the tube area decrease in assay [4] was -11.5% (inactive). Besides, the GLP1 secretion stimulation in assay [5] was 1.7% (inactive). Besides, the inhibition of viability in assay [6] was 19.9% (inactive). The viability decrease (inhibition) in assay [7] is -6.9% (inactive); in assay [8], 10.3% (inactive).

Regarding `O=C(O)CNC(=O)c1ccccc1`, the nuclear beta-catenin stimulation in assay [1] (at 10 µM) is 1.3% (inactive); in assay [1] (stimulation, at 2 µM), 1.4%. For the same molecule, in assay [2], the insulin secretion stimulation was -1.9% (inactive). In addition, in assay [3], the viability decrease is -9.35% (inactive). In addition, the tube area decrease in assay [4] is -7.6% (inactive). Moreover, in assay [5], the GLP1 secretion stimulation is 4% (inactive). In addition, in assay [6], the inhibition of viability was -1.6% (inactive). For the same molecule, the values for the viability decrease (inhibition) in assay [7] and in assay [8] were 24.7% (inactive) and 2.1% (inactive), respectively.

For `CCc1oc2ccccc2c1C(=O)c1cc(I)c(O)c(I)c1`, the nuclear beta-catenin stimulation is 4.9% (inactive) in assay [1] (at 10 µM) and 0.4% in assay [1] (stimulation, at 2 µM). In addition, the insulin secretion stimulation in assay [2] is -1.6% (inactive). Also, the viability decrease in assay [3] is 98.7% (active). The tube area decrease in assay [4] is 108% (active). In addition, the GLP1 secretion stimulation in assay [5] was -3.6% (inactive). The inhibition of viability in assay [6] is 99% (active). In addition, the viability decrease (inhibition) was 101% (active) in assay [7] and 102% (active) in assay [8].
